These results are taken from PubChem BioAssay (NCI).

The panel holds about 83,000 compounds, 20% with a hit somewhere; the sample as a whole holds those more often.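 In brief: 96-well plates, 48 h treatment, single concentration, percent growth endpoint.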 The source made the active and inactive calls. How the source made its calls: active means growth percent below 10; inactive means the rest.

This test has as its system SK-MEL-5 melanoma. Kind of test: NCI-60 one-dose screen, 48 h (100 = growth as untreated, 0 = no growth, -100 = all killed). As to conditions: 10 µM unless noted.
Regarding `CCN(CC)CCCCCCNc1cc(OC)cc2cccnc12`, the growth is 68.5% (inactive).
In the case of `COc1ccccc1Nc1cc(O)c2c(=O)cc(-c3ccccc3)oc2c1`, the growth is 24.6% (inactive).
The result for `COc1ccc(C(O)c2cc3c(N)c(C(=O)Nc4ccc(Cl)cc4)sc3nc2C)cc1` (stereo not drawn) reads 15.4% (inactive); that for `COc1cc(NCC(O)CN(CC(C)C)CC(C)C)c2nc(C)ccc2c1` (stereo not drawn), 93.5% (inactive).
The result for `CCCCCCCCCCN=C(N)N=C(N)N` reads 4.63% (active); that for `COc1ccc(C(O)c2cc3c(N)c(C(=O)Nc4cccc(Br)c4C)sc3nc2C)cc1` (stereo not drawn), -7.36% (active); that for `CCCCCCCCCCCCCCCCCCOc1ccccc1N`, 98.2% (inactive).
The result for `CC(=O)O[C@H]1CC[C@@]2(C)[C@@H](CC[C@@H]3[C@@H]2CC[C@@]2(C)[C@H]3CC[C@]2(O)C(C)=O)C1` reads 94% (inactive); that for `CCC1(CC)NC(=O)c2c(c3ccc(Cl)c(Cl)c3n2C)C1C#N` (stereo not drawn), 89.9% (inactive).
As for `COc1ccc(C2CC(c3cccc(Nc4ccncc4)c3)=NN2c2cc(Cl)cc(Cl)c2)cc1` (stereo not drawn), the growth is 67.5% (inactive).
The result for `CC(=O)Nc1ccc(S(=O)(=O)NC2CCCCC2)cc1` reads 98.2% (inactive).
The figure for `Clc1ccc(N2N=C(c3cccc(Nc4ccncc4)c3)CC2c2ccccc2)cc1` (stereo not drawn) is 94% (inactive); for `CN1C2CCC1CN(c1cnc(C(=O)Nc3cc(F)cc4cccnc34)cn1)C2` it is 79.5% (inactive).
For the compound `C=Cc1cc[n+](CCCCCCCCCCCC)cc1`, the growth is 104% (inactive).
Take `CCCCCCCCCCCCCCCC(=O)OC[C@@]1(O)C[C@@]23CC[C@@H]4C(C)(C)[C@H](O)CC[C@@]4(C)[C@@H]2CC[C@H]1C3`: the growth was 102% (inactive).
As to `O=C(CN1CCOCC1)Nc1ccc2ncnc(Nc3ccc(OCc4cccc(F)c4)c(Cl)c3)c2c1`, the growth is 61.5% (inactive).
Turning to `Clc1cc(Cl)cc(N2N=C(c3cccc(Nc4ccncc4)c3)CC2c2ccccc2)c1` (stereo not drawn), the growth was 79.9% (inactive).
The result for `C[C@]12CCc3nc(Nc4cccc(O)c4)sc3C1=CC[C@@H]1[C@@H]2CC[C@]2(C)/C(=N\NC(N)=S)CC[C@@H]12` reads 36.7% (inactive); that for `Cc1c2c(cc[n+]1Cc1ccccc1)c1ccc(OCc3ccccc3)cc1n2Cc1ccccc1`, -99.4% (active); that for `O=C(O)CNC(=O)CN1C(=O)c2ccccc2C1=O`, 99.6% (inactive).
The result for `O=C(Nc1nc2ccc(C(=O)N3CCN(c4ccc(Cl)c(Cl)c4)CC3)cc2s1)c1ccc(NCCc2ccccc2)c([N+](=O)[O-])c1` reads 87.9% (inactive); that for `COc1ccccc1-c1c(-c2ccc(Cl)cc2)c2cc3c(cc2[nH]c1=O)OCCO3`, 63.8% (inactive).
The result for `O=S(=O)(NCCNc1nccc(-c2c(-c3ccc(F)c(O)c3)nc3occn23)n1)c1ccccc1` reads 22.8% (inactive); that for `Clc1cc(Cl)cc(N2N=C(c3cccc(Nc4ccncc4)c3)CC2c2ccc(Br)cc2)c1` (stereo not drawn), 79% (inactive); that for `Cn1c(COC(=O)NCCn2ccnc2)nc2c(N3CCOCC3)nc(-c3ccccc3)nc21`, -96% (active).
For the compound `Cc1c2c(cc[n+]1Cc1ccc(F)cc1)c1ccc(OCc3cccc(F)c3)cc1n2Cc1cccc(F)c1`, the growth is -99.4% (active).
`CCCOc1nc(SCCC)nc2c1cnn2-c1ccccc1`: the growth was 106% (inactive).
On to `Cc1ccc(/C=C/C(=O)c2ccc(N)cc2)c(C)c1`, for which the growth was 96% (inactive).
For the compound `Cc1cc(C)c(C=O)c(C)c1`, the growth was 99.8% (inactive).
The result for `COc1ccc(-c2c(-c3ccccc3)noc2N)cc1OC` reads 97.3% (inactive); that for `O=C1c2cccnc2C(=O)c2nc3cc(N4CCN(C5CC5)CC4)ccc3nc21`, -98.1% (active); that for `c1ccc(N2N=C(c3cccc(Nc4ccncc4)c3)CC2c2ccc3c(c2)OCO3)cc1` (stereo not drawn), -14.3% (active).
The figure for `COc1cc(NCC(C)(O)CN(CC(C)C)CC(C)C)c2nc(C)ccc2c1` (stereo not drawn) is 86.4% (inactive); for `C[C@@H]1CN(Cc2ccc(/C=C/c3n[nH]c4ccc5nc(-c6cn[nH]c6C(F)(F)F)c6c(c5c34)CCCC6)cc2)C[C@H](C)O1` it is 40.3% (inactive); for `CC1(C)CCCN1CCCN1c2ccccc2Sc2ccc(Cl)cc21` it is 2.18% (active).
The result for `CC1CCN(C(=O)OCc2nc3nc(Cl)nc(N4CCOCC4)c3[nH]2)CC1` reads -27.3% (active).
Turning to `CC1(C)CN(c2cnc(C(=O)Nc3cc(F)cc4cccnc34)cn2)CCN1`, the growth was 89.3% (inactive).
With `Cn1c(COC(=O)NCCN2CCOCC2)nc2c(N3CCOCC3)nc(-c3ccccc3)nc21`, the growth was -93.6% (active).
